# Only some compounds are listed: those with a hit (about 7.8% of all), similar ones and a draw of the others.
# LASV entry inh: qHTS for Inhibitors of binding or entry into cells for Lassa Virus; Potency, µM (highest dose often 37.9 µM), without a hit: at the top dose activity change, negative = inhibition, most hits filed as inhibitors; Lassa virus pseudotype entry inhibition, cell reporter; 300,000 compounds, 1.2% hits; AID 540256, 2011; calls by dose curve; tested in HEK293 cells; further: potency means the concentration at half of the fitted maximal effect; nearly all actives have a fitted effect of over 50% in size
# Vaccinia mCherry: qHTS for Stage-Specific Inhibitors of Vaccinia Orthopoxvirus: mCherry Reporter Primary qHTS | AID 720579, 2013 | Potency, µM (highest dose often 36.5 µM), inactives show at the highest dose activity change, negative = inhibition, hits mostly inhibitors | Vaccinia virus mCherry reporter infection, fluorescence | 310,000 compounds, 0.63% hits; calls by dose curve; tested in A549 cells; further: potency means the concentration at half of the fitted maximal effect; nearly all actives have a fitted effect of over 35% in size
# HCV inhibitor: qHTS Assay for Inhibitors of Hepatitis C Virus (HCV). Huh7.5.1 HCVcc-Cre infection, luciferase reporter, 44 h. Potency, µM (titrated, usually from 41.8 µM), without a hit: top-dose activity change, negative = inhibition, most hits filed as inhibitors. 340,000 compounds, 3.4% hits. AID 651820, 2012; active means well fitted inhibition curve with a large enough effect; inconclusive means small, poorly fitted or top-dose-only effect, or another doubt; inactive means no such curve, though single readings can be large or run the other way; further: potency means the concentration at half of the fitted maximal effect
#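 Whole-lifecycle infectious HCVcc-Cre system; cells 1,000/well, compound then virus (~0.5 moi) added 4 h after plating, 44 h culture. Luciferase read 15 sec following 15 min substrate incubation, room temp.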
# HCMV inh: qHTS Assay for inhibitors of the human cytomegalovirus (HCMV); activity change, negative = inhibition, % at 57.5 µM; 410,000 compounds, 4.5% hits; HFF cells, HCMV-luciferase reporter, 72 h; active compounds read low; in the data active means activity change below about -60%; inconclusive means no clear call, values can overlap the other calls; inactive means above about -39%
#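 Two-dose cell screen: HFF monolayers treated with compounds and infected with luciferase-expressing HCMV at 1 PFU/cell, 72 h at 37C, then lysed for luciferase measurement.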
# Vaccinia Venus: qHTS for Stage-Specific Inhibitors of Vaccinia Orthopoxvirus: Venus Reporter Primary qHTS; Vaccinia virus Venus reporter expression, fluorescence; Potency, µM (doses to about 36.5 µM), without a hit: at the top dose activity change, negative = inhibition, most hits filed as inhibitors; 330,000 compounds, 0.46% hits; AID 720580, 2013; calls by dose curve; tested in A549 cells; further: potency means the concentration at half of the fitted maximal effect; nearly all actives have a fitted effect of over 30% in size
# Marburg entry inh: qHTS for inhibitors of binding or entry into cells for Marburg Virus; Marburg virus pseudotyped entry inhibition, cell reporter; Potency, µM (top dose mostly 37.8 µM), for the others: at the top dose activity change, negative = inhibition, actives largely listed as inhibitors; 300,000 compounds, 1.8% hits; AID 540276, 2011; calls by dose curve; tested in HEK293 cells; further: potency means the concentration at half of the fitted maximal effect
# * marks the source's active call; other numbers are inactive results; i = inactive; ? = inconclusive; nt = no result given; ! = not confirmed by another sample; [ ] = remark or other dose. On the % scale 0 is the no-effect control and ±100 the full control effect.
SMILES,LASV entry inh,Vaccinia mCherry,HCV inhibitor,HCMV inh,Vaccinia Venus,Marburg entry inh
COC(=O)C[C@H]1c2cc(F)ccc2S(=O)(=O)N1C1CC1,nt,-10%,nt,nt,-7%,nt
O=C(CNC(=O)c1ccco1)OCC(=O)c1ccc(Cl)cc1,nt,nt,17%,-20,nt,nt
CS(=O)(=O)c1ccc2nc(NC(=O)CN3CCC(Cc4ccccc4)CC3)sc2c1,15%[46.1 µM],-27%,11%,-85*,-14%,-3%[46.1 µM]
Cc1cc(C)c(NC(=O)Cn2c(=O)oc3cc(S(=O)(=O)N4CCCCCC4)ccc32)c(C)c1,-5%[46.1 µM],-29%,nt,-70*,-27%,-17%[46.1 µM]
COc1cc(C2c3cc4c(cc3CC3COC(=O)C32)OCO4)cc(OC)c1O (stereo not given),?,-24%,?,-90*,?,?
Cc1ccc(SCC(=O)Nc2ccc(O)c(-c3nc4cc(C)ccc4o3)c2)cc1,27%[46.1 µM],?,nt,-16,?,?
CCOC(=O)c1sc(NC(=O)CSc2ncccn2)nc1C,?,-25%,16µM*,-11,-20%,?
O=C(O)c1cc(O)c2c(c1)[C@H]([C@H]1c3cc(C(=O)O)cc(O)c3C(=O)c3c(O[C@@H]4O[C@H](CO)[C@@H](O)[C@H](O)[C@H]4O)cccc31)c1cccc(OC3O[C@H](CO)[C@@H](O)[C@H](O)[C@H]3O)c1C2=O (stereo not given in full),nt,i,0.35µM*!,-101*,-14%,nt
COC(=O)[C@@H]1CCCN1C(=O)c1cc(NC(=O)C2CCC2)c2c(c1)nc(-c1ccncc1)n2C,nt,-13%,nt,nt,-7%,nt
CCN(CC)CCNC(=O)c1ccc2c(c1)NC(=O)C(CS(=O)(=O)Cc1cccc(Br)c1)N2 (stereo not given),0%[46.1 µM],-15%,nt,-2,8%,nt
Cc1ccc(-c2nnc(Nc3ccc(F)cc3)c3ccccc23)cc1S(=O)(=O)N1CCN(C)CC1,?,-13%,nt,-102*,-28%,-23%[46.1 µM]
CN1CCN(c2ccc(NC(=O)c3ccc(-c4ccccc4F)o3)cc2)CC1,?,-24%,10µM*,121,-29%,?
Cc1ccc(-n2c(SCc3cn4ccsc4n3)nc3ccccc3c2=O)cc1,?,-26%[1.46 µM],10µM*,-65*,?,-24%
CCOC(=O)/C(C#N)=C/c1cc(C)n(-c2ccc(Br)cc2)c1C,nt,nt,nt,46,nt,5%
Cc1c(Cl)cccc1NC(=O)CN1C(=O)CSc2ccc(S(=O)(=O)N3CCCC3)cc21,0%[46.1 µM],-8%,nt,51,-6%,nt
Cc1nc(Cl)sc1C(=O)Nc1ccc(F)cc1,-4%[46.1 µM],i,23%,61,-17%,12%[46.1 µM]
CCCCCCCCCCCCCCCC[N+](C)(C)C,nt,?,?,-94*,?,nt
O=C1C(n2ccc3ccccc32)c2ccccc2N1Cc1ccc(C(F)(F)F)cc1 (stereo not given),nt,nt,nt,21,nt,nt
O=S(=O)(NCCC(c1ccc(F)cc1)c1ccco1)c1ccccc1 (stereo not given),-18%,-29%,?,?,-24%,-9%
CCCCNC(=O)CCn1nc(-c2ccc(C)cc2)c2ccccc2c1=O,nt,nt,-17%,-72*,nt,nt
NS(=O)(=O)c1ccc(N/N=C/c2ccc(O)c(O)c2O)c([N+](=O)[O-])c1,-21%,?,-19%,-26,-4%,?
CN(C)S(=O)(=O)c1ccc(Cl)c(C(=O)Nc2cccc([N+](=O)[O-])c2)c1,nt,nt,11µM*,-65*,nt,nt
CC(=O)N/C(=C\c1ccccc1)C(=O)OCC(=O)NC1CCCC1,4%,i,5%,-16,-14%,11%
O=c1[nH]c2ccccc2n1C1CCN(C(c2ccccc2)c2nnnn2-c2ccc3c(c2)OCCO3)CC1 (stereo not given),nt,-18%,nt,-86*,-27%,nt
CCc1ccc2oc(-c3ccc(C)c(NC(=O)COc4ccc(Cl)cc4)c3)nc2c1,nt,17%,nt,nt,-5%,nt
COc1ccc(S[C@]2(c3nc(C)no3)CC(=O)N(P(=O)(OC)OC)[C@@H]2c2ccc(OC)cc2)cc1,nt,nt,nt,39,nt,nt

# Source: PubChem (National Center for Advancing Translational Sciences (NCATS))
